Experiment [1] in a line: antimalarial activity against Dd2 strain (AID 2302;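 active means growth inhibition above 50% at the single 2 µM test dose, taken to imply half-maximal potency below 2 µM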;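 further: 0% = DMSO untreated growth and 100% = chloroquine plus artemisinin killed control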). To be noted: P. falciparum Dd2 in RBCs, LDH growth readout, 72 h; at 2 µM; active compounds read high.
Experiment [2] can be described thus: HepG2 cytotoxicity, primary screen, cytotoxicity control for P. falciparum antimalarial project, cell-based, ATP luminescence (AID 2303;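 active means inhibition above 50%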;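 further: 0% = DMSO wells and 100% = digitonin-killed cells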). To be noted: HepG2 viability, 24-48 h, at 10 µM, active compounds read high.
The target in experiment [3] is L-lactate dehydrogenase (Plasmodium falciparum (isolate CDC / Honduras)) (UniProt Q27743). Description: PfLDH activity inhibition – cell lysate, 3D7 strain, counter-screen for P. falciparum growth inhibition project (AID 2304).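 Further: 0% = vehicle and 100% = reference inhibitor.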 As to conditions: P. falciparum 3D7 crude extract, LDH APAD/NBT absorbance; at 2 µM; active compounds read high. (A counterscreen serves to expose hits that act by an unwanted route or on another target.)
Chain of L-lactate dehydrogenase (Plasmodium falciparum (isolate CDC / Honduras)) (Q27743 whole entry, looked up): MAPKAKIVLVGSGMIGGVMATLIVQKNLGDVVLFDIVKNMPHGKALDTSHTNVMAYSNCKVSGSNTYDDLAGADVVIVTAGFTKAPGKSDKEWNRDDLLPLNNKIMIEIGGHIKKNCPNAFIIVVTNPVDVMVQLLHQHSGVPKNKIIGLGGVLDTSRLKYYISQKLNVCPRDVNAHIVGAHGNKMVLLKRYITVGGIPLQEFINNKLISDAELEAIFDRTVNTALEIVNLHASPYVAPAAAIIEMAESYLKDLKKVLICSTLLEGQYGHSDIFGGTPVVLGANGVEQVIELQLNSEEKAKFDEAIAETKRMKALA

Experiment [4] can be described thus: inhibition of 3D7 malaria parasite growth – strain 3D7 (AID 2306).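 Further: 0% = DMSO wells and 100% = chloroquine plus artemisinin control wells.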 To be noted: P. falciparum 3D7 erythrocytic growth, LDH absorbance, 72 h; at 2 µM; active compounds read high.
The target of experiment [5] is Calcium-dependent protein kinase 1 (Plasmodium falciparum (isolate 3D7)) (UniProt P62344). Description: PfCDPK1 kinase inhibitors, biochemical, TCAMS library (AID 1159585; cut-off not given, nearly all actives have IC50 up to about 0.98 µM;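 further: inhibitors leave more ATP so luminescence rises with inhibition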). To be noted: recombinant PfCDPK1, Kinase-Glo ATP depletion luminescence. On the technique in general: Kinase-Glo measures the ATP left after a reaction by luminescence.
Chain of Calcium-dependent protein kinase 1 (Plasmodium falciparum (isolate 3D7)) (P62344 whole entry, looked up): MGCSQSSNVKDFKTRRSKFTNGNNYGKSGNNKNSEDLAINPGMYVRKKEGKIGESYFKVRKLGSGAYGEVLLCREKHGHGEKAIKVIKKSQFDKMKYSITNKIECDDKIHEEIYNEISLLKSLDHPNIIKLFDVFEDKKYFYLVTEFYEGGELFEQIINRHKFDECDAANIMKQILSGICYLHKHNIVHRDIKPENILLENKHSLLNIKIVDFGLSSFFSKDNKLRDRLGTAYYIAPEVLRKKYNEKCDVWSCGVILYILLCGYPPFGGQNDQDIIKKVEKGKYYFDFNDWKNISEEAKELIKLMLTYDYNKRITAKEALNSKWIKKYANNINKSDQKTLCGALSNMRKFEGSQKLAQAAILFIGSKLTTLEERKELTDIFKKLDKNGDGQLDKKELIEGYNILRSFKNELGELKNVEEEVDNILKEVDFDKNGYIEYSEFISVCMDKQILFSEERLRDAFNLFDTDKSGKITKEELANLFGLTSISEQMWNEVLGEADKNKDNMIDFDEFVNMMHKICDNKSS
Experiment [6] concerns the target Plasmodium falciparum protein kinase 6 (PK6, PF3D7_1337100) (UniProt Q8IDW1). Description: PfPK6 kinase inhibitors, biochemical, TCAMS library (AID 1159586). As to conditions: recombinant PfPK6, Kinase-Glo ATP depletion luminescence.
The target of experiment [7] is Protein kinase 7 (PK7), Plasmodium falciparum 3D7 (PF3D7_0213400) (UniProt Q7YTF7). Description: inhibition of Plasmodium PK7 catalytic activity – biochemical, TCAMS antimalarial set, Kinase-Glo luminescence (AID 1159587). As to conditions: recombinant PfPK7, Kinase-Glo ATP depletion luminescence.
Chain of Protein kinase 7 (PK7), Plasmodium falciparum 3D7 (PF3D7_0213400) (Q7YTF7 1-343): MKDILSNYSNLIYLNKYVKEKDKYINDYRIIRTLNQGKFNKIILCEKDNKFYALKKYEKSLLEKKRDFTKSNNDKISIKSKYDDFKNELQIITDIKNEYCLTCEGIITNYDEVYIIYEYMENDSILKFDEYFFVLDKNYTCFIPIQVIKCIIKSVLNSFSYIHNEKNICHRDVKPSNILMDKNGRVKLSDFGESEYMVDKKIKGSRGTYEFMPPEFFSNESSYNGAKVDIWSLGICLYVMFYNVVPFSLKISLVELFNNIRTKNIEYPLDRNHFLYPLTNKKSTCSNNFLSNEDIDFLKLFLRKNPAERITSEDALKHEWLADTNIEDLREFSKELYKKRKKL
Experiment [8] concerns the target Calcium-dependent protein kinase 4 (Plasmodium falciparum (isolate 3D7)) (UniProt Q8IBS5). The experiment can be described thus: PfCDPK4 kinase inhibitors, biochemical, TCAMS library (AID 1159588; cut-off not given, nearly all actives have IC50 up to about 0.91 µM). As to conditions: recombinant PfCDPK4, Kinase-Glo ATP depletion luminescence.

Experimental findings from PubChem BioAssay are described below.

One may read the inhibition as the drop in the measured response relative to a control, in per cent.

Values without a mark were called inactive. For part of these data: Potency and affinity values are given separately. Calls of active or inactive are those of the source. Unless noted, how the calls were made is not given here.

Chain of Plasmodium falciparum protein kinase 6 (PK6, PF3D7_1337100) (Q8IDW1 1-305): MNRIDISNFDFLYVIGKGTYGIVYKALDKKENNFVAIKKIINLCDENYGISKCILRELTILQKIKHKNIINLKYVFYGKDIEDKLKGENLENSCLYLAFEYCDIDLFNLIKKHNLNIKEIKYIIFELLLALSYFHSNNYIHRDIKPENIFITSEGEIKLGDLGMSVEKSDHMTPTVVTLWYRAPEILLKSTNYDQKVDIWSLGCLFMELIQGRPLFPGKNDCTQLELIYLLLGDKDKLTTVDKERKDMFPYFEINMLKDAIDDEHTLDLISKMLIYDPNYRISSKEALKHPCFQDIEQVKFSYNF
Chain of Calcium-dependent protein kinase 4 (Plasmodium falciparum (isolate 3D7)) (Q8IBS5 whole entry, looked up): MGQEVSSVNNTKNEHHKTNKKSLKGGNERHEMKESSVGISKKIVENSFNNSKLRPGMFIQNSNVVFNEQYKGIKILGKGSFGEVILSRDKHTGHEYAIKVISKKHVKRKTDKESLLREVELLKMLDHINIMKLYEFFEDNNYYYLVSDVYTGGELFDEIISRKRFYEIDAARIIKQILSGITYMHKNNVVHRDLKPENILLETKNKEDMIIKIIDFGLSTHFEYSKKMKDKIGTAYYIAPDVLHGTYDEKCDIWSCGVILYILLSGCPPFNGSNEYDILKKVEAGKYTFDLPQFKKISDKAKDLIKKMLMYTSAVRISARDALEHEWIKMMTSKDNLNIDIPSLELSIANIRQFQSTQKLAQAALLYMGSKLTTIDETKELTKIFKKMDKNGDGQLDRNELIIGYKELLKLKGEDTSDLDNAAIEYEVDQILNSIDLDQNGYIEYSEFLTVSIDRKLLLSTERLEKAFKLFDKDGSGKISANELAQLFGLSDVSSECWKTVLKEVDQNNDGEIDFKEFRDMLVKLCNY

As to `CCCOc1cc(OCCC)cc(-c2ccc(C(=O)Nc3ccc4ccc(C)nc4c3)c(=O)[nH]2)c1`, the growth inhibition in experiment [1] was 76% (active); in experiment [4] it was 101% (active). Also, the inhibition in experiment [2] was 11%; in experiment [3], 5%. Further, the result in experiment [5], in experiment [6], in experiment [7] and in experiment [8] was inactive.
Consider `CCCN(CCC)C(C)CCC(C)Nc1c2ccc(Cl)cc2nc2ccc(OC)cc12` (stereo not drawn), for which the growth inhibition was 99% (active) in experiment [1] and 101% (active) in experiment [4]. In addition, the inhibition is 41% in experiment [2] and 3% in experiment [3]. The outcome in experiment [5], in experiment [6], in experiment [7] and in experiment [8] was inactive.
Turning to `Cc1cc(C(=O)CN2C(=O)NC(C)(c3cccc4ccccc34)C2=O)c(C)n1Cc1ccco1` (stereo not drawn), the growth inhibition in experiment [1] was 23%; in experiment [4], 90% (active). Moreover, the inhibition in experiment [2] was -2%; in experiment [3] it was 0%. Besides, the outcome in experiment [5], in experiment [6], in experiment [7] and in experiment [8] was inactive.
On to `CC(C)NCc1ccc(OCc2cccc(COc3ccc(CNC(C)C)cc3I)c2)c(I)c1`, for which the growth inhibition in experiment [1] is 92% (active); in experiment [4] it was 101% (active). Also, the inhibition in experiment [2] is 100% (active); in experiment [3] it was 6%. The result in experiment [5], in experiment [6], in experiment [7] and in experiment [8] was inactive.
Consider `COc1cccc(Nc2nccc(NCC(O)c3ccc(C(F)(F)F)cc3)n2)c1` (stereo not drawn), for which the growth inhibition is 28% in experiment [1] and 99% (active) in experiment [4]. For the same compound, the inhibition is 14% in experiment [2] and -4% in experiment [3]. Also, the outcome in experiment [5], in experiment [6], in experiment [7] and in experiment [8] was inactive.
Turning to `CC(Cc1ccc(OCCN2CCN(c3ccccc3)CC2)cc1)NCC(O)c1cccc(Cl)c1F` (stereo not drawn), the growth inhibition in experiment [1] was 56% (active); in experiment [4], 92% (active). For the same compound, the inhibition in experiment [2] was 40%; in experiment [3], 6%. The outcome in experiment [5], in experiment [6], in experiment [7] and in experiment [8] was inactive.
Consider `C[C@@H](CC1CCCCC1)NCc1cccc(NS(=O)(=O)c2ccc(O)c(-c3ccno3)c2)c1`, for which the growth inhibition in experiment [1] is 4%; in experiment [4], 88% (active). Besides, the figures for the inhibition in experiment [2] and in experiment [3] were -2% and -6%, respectively. Also, the result in experiment [5], in experiment [6], in experiment [7] and in experiment [8] was inactive.
For `COc1cc([N+](=O)[O-])ccc1NC(=O)c1cc(Cl)ccc1O`, the growth inhibition was 100% (active) in experiment [1] and 87% (active) in experiment [4]. The inhibition in experiment [2] is 92% (active); in experiment [3] it was 6%. Besides, the result in experiment [5], in experiment [6], in experiment [7] and in experiment [8] was inactive.
Consider `Clc1cc(Nc2ccnc3ccc(Br)cc23)ccc1Oc1ccc(Cl)c2ccccc12`, for which the values for the growth inhibition in experiment [1] and in experiment [4] were 86% (active) and 99% (active), respectively. Besides, the inhibition is 6% in experiment [2] and 3% in experiment [3]. For the same compound, the result in experiment [5], in experiment [6], in experiment [7] and in experiment [8] was inactive.
On to `N#Cc1ccc(-c2ccc(C(=O)NC3CCN(CCN4CCc5c(cccc5C(F)(F)F)C4)CC3)cc2)cc1`, for which the figures for the growth inhibition in experiment [1] and in experiment [4] were 51% (active) and 98% (active), respectively. The inhibition in experiment [2] is 40%; in experiment [3], -1%. Also, the result in experiment [5], in experiment [6], in experiment [7] and in experiment [8] was inactive.
For `O=C(/C=C/c1ccc(Cl)c(Cl)c1)NCCCCCN1CCC(CCNC(=O)C2(c3ccc(Cl)cc3)CC2)CC1`, the growth inhibition in experiment [1] is 16%; in experiment [4], 91% (active). Further, the inhibition is 96% (active) in experiment [2] and -3% in experiment [3]. Further, the result in experiment [5], in experiment [6], in experiment [7] and in experiment [8] was inactive.
Regarding `O=C(Nc1cccc(-c2ccc(-c3nc4ccc(F)cc4[nH]3)cc2)c1)c1ccoc1`, the growth inhibition in experiment [1] is 6%; in experiment [4], 85% (active). The inhibition in experiment [2] was 39%; in experiment [3], -7%. For the same compound, the outcome in experiment [5], in experiment [6], in experiment [7] and in experiment [8] was inactive.
In the case of `COc1cc(-c2nc(-c3ccccc3)c(-c3ccc([N+](=O)[O-])cc3)[nH]2)cc(OC)c1O`, the results for the growth inhibition in experiment [1] and in experiment [4] were 56% (active) and 98% (active), respectively. Besides, the values for the inhibition in experiment [2] and in experiment [3] were 7% and -3%, respectively. Moreover, the outcome in experiment [5], in experiment [6], in experiment [7] and in experiment [8] was inactive.
Regarding `Cc1cc(NC(=O)NCCN2CCC(NS(=O)(=O)c3ccccc3F)CC2)c2ccccc2n1`, the growth inhibition in experiment [1] was 44%; in experiment [4], 81% (active). In addition, the inhibition in experiment [2] was 0%; in experiment [3], -4%. Besides, the outcome in experiment [5], in experiment [6], in experiment [7] and in experiment [8] was inactive.
Regarding `c1ccc(Cn2nnnc2-c2cccc(Nc3ccnc4cc(-c5nccs5)ccc34)c2)cc1`, the growth inhibition in experiment [1] is 46%; in experiment [4], 87% (active). Moreover, the inhibition in experiment [2] was 51% (active); in experiment [3] it was -4%. Further, the outcome in experiment [5], in experiment [6], in experiment [7] and in experiment [8] was inactive.
With `Cn1cc(CN2CCCC(COC(c3ccccc3)c3ccccc3)C2)cn1` (stereo not drawn), the growth inhibition in experiment [1] and in experiment [4] was 99% (active) in each case. Moreover, the inhibition is 24% in experiment [2] and 0% in experiment [3]. The outcome in experiment [5], in experiment [6], in experiment [7] and in experiment [8] was inactive.
As to `COc1ccccc1N(C)CCNc1cc(C)nc(Nc2ccc(C)cc2)n1`, the growth inhibition in experiment [1] was 25%; in experiment [4] it was 93% (active). Also, the inhibition was 9% in experiment [2] and 0% in experiment [3]. Besides, the outcome in experiment [5], in experiment [6], in experiment [7] and in experiment [8] was inactive.
Turning to `COc1ccc(-c2nnc(Sc3ccc(C#N)c([N+](=O)[O-])c3)n2CCC(C)C)cc1`, the growth inhibition in experiment [1] was 53% (active); in experiment [4] it was 89% (active). Moreover, the inhibition in experiment [2] is 15%; in experiment [3], 5%. Besides, the result in experiment [5], in experiment [6], in experiment [7] and in experiment [8] was inactive.
Turning to `CC(C)N1CCN(C(CN2CCN(CCCOc3cccc(-c4ccccc4)c3)CC2)c2ccc(F)cc2)CC1` (stereo not drawn), the values for the growth inhibition in experiment [1] and in experiment [4] were 99% (active) and 100% (active), respectively. For the same compound, the inhibition in experiment [2] is 100% (active); in experiment [3] it was -2%. In addition, the outcome in experiment [5], in experiment [6], in experiment [7] and in experiment [8] was inactive.
As for `CCCC[C@H](NC(=O)OC(C)(C)C)C(=O)Nc1ccc(Cc2ccc(NC(=O)[C@H](CCCC)NC(=O)OC(C)(C)C)cc2)cc1`, the growth inhibition in experiment [1] was 71% (active); in experiment [4], 95% (active). Moreover, the inhibition in experiment [2] is 5%; in experiment [3], 3%. For the same compound, the outcome in experiment [5], in experiment [6], in experiment [7] and in experiment [8] was inactive.
As to `CC1(C)CCCN(Cc2c(O)ccc3c(=O)c(-c4nc5ccccc5s4)c(N)oc23)C1`, the growth inhibition was 100% (active) in experiment [1] and 101% (active) in experiment [4]. The inhibition in experiment [2] is 20%; in experiment [3] it was -1%. Besides, the result in experiment [5], in experiment [6], in experiment [7] and in experiment [8] was inactive.
